# High-throughput results: PubChem BioAssay, several laboratories
# Compounds with a hit are over-represented: about 22% of the library has one in this group of screens.
# cytoskel mod: cytoskeleton assembly modification. HUVEC TNFa F-actin phalloidin imaging, high content. inhibition, % at 2 µM. 0.18% of 91,000 active;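 active = inhibition above the batch mean plus 3 SD and confirmed as a hit by visual image inspection, cut at about 30% in these data, passing the limit was not always enough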
# E-sel TNF inh: TNF alpha driven E-selectin expression inhibition; 0.71% of 120,000 active; HUVEC TNFa-induced E-selectin immunofluorescence, high content; inhibition, % at 2 µM;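 active = inhibition above the batch mean plus 3 SD, and confirmed as a hit on visual image review, cut at about 43% in these data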;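 also: 0% = TNF-stimulated DMSO wells and 100% = unstimulated control wells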
# CYP2C9 act: CYP2C9 (human) activation; recombinant CYP2C9, luciferin-H conversion, luminescence; active compounds read high; factor 1 = untreated enzyme, 0 = blocked; activation factor at 5 µM; 1.4% of 96,000 active;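 active = activation factor of 2 or more for CYP2C9 at a 5 µM dose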;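 also: 0 = sulfaphenazole-blocked wells and 1 = vehicle-only wells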
# CYP2C19 inh: human CYP2C19 inhibition. P33261. inhibition, % at 5 µM. 21% of 96,000 active. CYP2C19 Supersomes, luciferin-H EGE luminescence, 30 min;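 active = CYP2C19 inhibition above a set limit at 5 µM in the primary screen, cut at about 50% in these data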;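 also: plate controls were negative control wells for no effect and 2.5 mM tranylcypromine positive control for full effect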
# Target sequence (P33261 whole entry, looked up): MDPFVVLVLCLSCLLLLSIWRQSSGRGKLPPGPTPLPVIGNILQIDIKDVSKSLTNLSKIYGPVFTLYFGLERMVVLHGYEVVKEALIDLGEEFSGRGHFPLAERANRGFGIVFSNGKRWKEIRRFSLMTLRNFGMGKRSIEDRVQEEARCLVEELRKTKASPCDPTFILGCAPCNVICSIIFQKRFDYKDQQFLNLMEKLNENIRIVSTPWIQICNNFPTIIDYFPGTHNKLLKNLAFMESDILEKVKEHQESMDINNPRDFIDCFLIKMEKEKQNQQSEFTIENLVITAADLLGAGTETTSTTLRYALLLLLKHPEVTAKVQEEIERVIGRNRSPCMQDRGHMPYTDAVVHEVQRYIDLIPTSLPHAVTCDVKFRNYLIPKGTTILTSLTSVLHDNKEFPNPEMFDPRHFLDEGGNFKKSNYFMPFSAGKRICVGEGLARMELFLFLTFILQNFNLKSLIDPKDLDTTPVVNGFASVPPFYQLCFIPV
# CYP2C19 activ: increases human CYP2C19 enzyme activity. P33261. recombinant CYP2C19, luciferin-H EGE luminescence; active compounds read high; 0 = fully inhibited enzyme, 1 = untreated enzyme. activation factor at 5 µM. 96,000 tested, under 10 active;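 active = activation factor of at least 2 at 5 µM in the primary screen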;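 also: 0 = wells with 2.5 mM tranylcypromine and 1 = vehicle-only wells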
# CYP2C9 inh: inhibitors of human CYP2C9; P11712; CYP2C9 Supersomes, luciferin-H conversion, luminescence; inhibition, % at 5 µM; 20% of 96,000 active;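 active = blocking of liver enzyme CYP2C9 beyond about 50% at 5 µM, limit read from the data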
# * hit, by the source's call; ? = inconclusive; nt = no result shown.
SMILES,cytoskel mod,E-sel TNF inh,CYP2C9 act,CYP2C19 inh,CYP2C19 activ,CYP2C9 inh
CCS(=O)(=O)N1Cc2ccccc2CC1C(=O)OCC(=O)Nc1ccc(C)cc1 (stereo not drawn),nt,nt,0.5,75*,0.3,46
CCOC(=O)C1C(=O)NC(SCC(=O)Nc2nccs2)=C(C#N)C1c1ccccc1OCC (stereo not drawn),-2,-7,nt,nt,nt,nt
O=C(O)c1ccc(-c2ccccc2)[nH]1,nt,8,1.6,72*,0.3,-56
O=c1cc(CSc2n[nH]c(-c3ccncc3)n2)nc2sccn12,nt,-34,nt,nt,nt,nt
COc1cccc(/C=C/C(=O)OCC(=O)Nc2ccc(N3CCOCC3)cc2)c1OC,nt,-19,nt,nt,nt,nt
Cc1cc2nnc(SC3CCOC3=O)n2c2ccccc12 (stereo not drawn),nt,-50,2.1*,-1,1,-108
COc1ccc(NC(=O)CC2C(=O)N(c3cccc(OC)c3)C(=O)N2C2CCCCC2)cc1 (stereo not drawn),-38,nt,1,8,0.9,0
CCCN1C(=O)/C(=C/c2cc(C)n(C)c2C)SC1=Nc1ccc(OCC)cc1,18,-50,0.9,0,1,10
CC(=O)Nc1ccc(S(=O)(=O)Oc2cccc(N3C(=O)C4CC=CCC4C3=O)c2)cc1 (stereo not drawn),8,-25,0.4,43,0.6,59*
COc1ccc(CCNC(=O)CN2CCC(C)CC2)cc1OC,-5,-24,1,37,0.6,4
O=C(Nc1ccc(Cl)cc1)C1CCC(=O)N1Cc1ccccc1Cl (stereo not drawn),1,5,0.1,79*,0.2,91*
Cc1ccc(N2CC(C(=O)Nc3cc(C)ccc3F)CC2=O)cc1 (stereo not drawn),nt,-36,0.1,75*,0.3,90*
Cc1nn(C(C)C(=O)Nc2ccc(Cl)cn2)c(C)c1[N+](=O)[O-] (stereo not drawn),-41,-7,0.8,74*,0.3,22
Cc1ccccc1Cn1cc(NC(=O)CSc2nc3c(c(C(F)(F)F)n2)CCc2ccccc2-3)cn1,19,3,0.2,30,0.7,81*
Clc1ccc(CSCCc2ccncc2)cc1,2,2,0,100*,0,100*
NCCn1c(-c2ccccc2)cc(C(=O)O)c1-c1ccccc1F,nt,-11,nt,nt,nt,nt
O=C(CSc1nnc(-c2ccccn2)n1Cc1ccccc1)N1CCOCC1,nt,-44,nt,nt,nt,nt
COC(=O)C1C(=O)C2=C(CC1C)NC(C)=C(C(=O)OCc1ccc(OC)cc1)C2c1ccc(C)o1 (stereo not drawn),6,-6,0.2,61*,0.4,80*
Cc1cc2nnc(SC3CCCCN(C(=O)c4ccc(F)cc4)C3=O)n2c2ccccc12 (stereo not drawn),-12,-32,0.7,84*,0.2,29
CC(=O)Nc1nonc1-n1nnc(C(=O)NCc2ccccc2)c1C,nt,-1,0.3,83*,0.2,70*
CC(C)=CCCC(C)CN(C)CCc1ccccn1 (stereo not drawn),nt,-37,1,47,0.5,-3
COc1ccc(-c2nc(-c3ccc4c(c3)OCO4)[nH]c2-c2ccc(OC)cc2)cc1,nt,-3,nt,nt,nt,nt
O=C(CC(c1ccccc1)c1ccco1)N1CCOCC1 (stereo not drawn),-8,0,nt,nt,nt,nt
CC1CCN(C(=O)c2ccc(S(=O)(=O)Cc3ccccc3F)c([N+](=O)[O-])c2)CC1,nt,36,nt,nt,nt,nt
CC(NS(=O)(=O)c1ccc(Br)cc1)C(c1cccs1)N1CCN(C)CC1 (stereo not drawn),nt,2,1,100*,0,-2
SMILES,cytoskel mod,E-sel TNF inh,CYP2C9 act,CYP2C19 inh,CYP2C19 activ,CYP2C9 inh
CCn1c(SCc2nc3ccccc3[nH]2)nnc1-c1cccnc1,-14,1,1.3,78*,0.2,-32
O=C(/C=C/c1ccc2c(c1)OCO2)NCCSCc1cccc(Cl)c1,10,-9,0.6,25,0.7,43
COc1ccc(C(=O)N(c2ccc(OC)cc2)S(=O)(=O)c2cccs2)cc1,nt,-11,nt,nt,nt,nt
COc1ccccc1C(c1nnnn1C(C)(C)C)N1CCN(Cc2ccncc2)CC1 (stereo not drawn),nt,nt,0.1,79*,0.2,89*
Cc1[nH]c2ccccc2c1/C=N/n1cnnc1,-20,-1,0.8,46,0.5,20
O=C(CSc1ncn(-c2ccccc2)n1)Nc1nccs1,-5,1,0.8,56*,0.4,21
Cc1ccc(-c2cc(C(=O)Nc3ccc4c(c3)OCCO4)c3ccccc3n2)cc1,-14,-63,0.2,23,0.8,76*
CC(=O)c1cc(CC=C(C)C)c(O)cc1O,4,6,0.2,32,0.7,80*
O=C(CSc1nnc(-c2ccccn2)n1Cc1ccco1)c1ccc(-c2ccccc2)cc1,nt,-52,0.7,0,1,28
CN(CC(CC(=O)O)c1ccccc1)S(=O)(=O)c1ccc(Br)cc1 (stereo not drawn),-12,3,1.1,2,1,-12
c1ccc(Oc2cccc(CN3CCCCC3)c2)cc1,2,-80,1.1,50*,0.5,-8
O=C1C2C3C=CC(C3=C(c3ccccc3)c3ccccc3)C2C(=O)N1Cc1ccccc1 (stereo not drawn),2,0,1.1,54*,0.5,-14
CCCCn1c(=O)n(CC(O)c2ccccc2)c(=O)c2c1ncn2C1CCCC1 (stereo not drawn),-10,-1,0.9,33,0.7,5
CN1CCN(NS(=O)(=O)c2ccc(Cl)s2)CC1,nt,-24,nt,nt,nt,nt
CN(CC(=O)NCc1ccncc1)S(=O)(=O)c1ccc(F)cc1,?,16,0.2,91*,0.1,82*
CCOC(=O)N1CCN(S(=O)(=O)c2c(C)cc(C)cc2C)CC1,14,-14,0.5,23,0.8,50*
COc1ccc(Cl)c(S(=O)(=O)N2CCCC2)c1,-15,1,2.8*,80*,0.2,-183
COC(=O)c1sc(N)c(C(=O)OC)c1CSc1nnc(-c2ccccc2Cl)n1C,9,-18,0,100*,0,97*
COc1ccc(C2CC(c3ccco3)n3ncnc3N2)cc1 (stereo not drawn),-7,nt,nt,nt,nt,nt
O=C(CCN1CCC(c2ccccc2)C1)c1ccc2c(c1)OCCO2 (stereo not drawn),-10,nt,1.3,-5,1.1,-30
CC(=O)Oc1ccc2ccccc2c1C(NC(=O)C(C)C)c1cccc([N+](=O)[O-])c1 (stereo not drawn),nt,1,0.5,23,0.8,46
CCc1cccc(NC(=O)CS(=O)Cc2nc(-c3ccc(C)cc3)oc2C)c1 (stereo not drawn),-1,8,0.1,77*,0.2,88*
Cc1ccc(C(=O)CSC2=C(C#N)C(c3ccco3)C3=C(CC(C)(C)CC3=O)N2)cc1 (stereo not drawn),-30,0,0.1,88*,0.1,88*
Cc1cc(C(=O)Nc2c(C)n(C)n(-c3ccccc3)c2=O)c2ccccc2n1,18,-40,1,-2,1,-3
c1ccc(-n2nnnc2SCc2ccccn2)cc1,14,10,0.7,88*,0.1,28
COc1ccc(/C=C/C(=O)Nc2ccc(-n3nncc3-c3ccccc3)cc2)cc1OC,nt,31,nt,nt,nt,nt
N#Cc1c(C(F)(F)F)cc(-c2cccs2)nc1SCc1cccnc1,5,29,0.2,57*,0.4,75*
COc1cc2c(cc1OC)-c1cc(N3CCCc4ccccc43)nc(=O)n1CC2,7,nt,0.3,60*,0.4,69*
O=c1c2[nH]c3ccc(Cl)cc3c2ncn1CCN1CCCCC1,3,14,0.4,74*,0.3,59*
O=C1CS/C(=C\[N+](=O)[O-])N1c1ccccc1,-12,-14,0.9,6,0.9,6
